Screening results (PubChem)
uPA generation: inhibitors of cell surface uPA generation | AID 540303 | 330,000 compounds, 0.31% hits | cell surface uPA generation assay, qHTS | Potency, µM (top dose mostly 38.3 µM), inactives show top-dose activity change, negative = inhibition, most hits filed as inhibitors; active means well fitted inhibition curve with a large enough effect; inconclusive means small, poorly fitted or top-dose-only effect; inactive means no such curve, though single readings can be large or run the other way; tested in mouse RAW 264.7 cells; further: potency means the concentration at half of the fitted maximal effect; on the % scale 0 is the no-effect control and ±100 the full control effect; nearly all actives have a fitted effect of over 55% in size
DRD3 agonist: agonists of human D3 dopamine receptor | P35462 | D3R DiscoveRx beta-arrestin cells, luminescence, 90 min | max activation, % | 410,000 compounds, 0.58% hits | AID 652048; in the data active means max activation above about 30%; further: 0% is about no effect
Target sequence (P35462 whole entry, looked up): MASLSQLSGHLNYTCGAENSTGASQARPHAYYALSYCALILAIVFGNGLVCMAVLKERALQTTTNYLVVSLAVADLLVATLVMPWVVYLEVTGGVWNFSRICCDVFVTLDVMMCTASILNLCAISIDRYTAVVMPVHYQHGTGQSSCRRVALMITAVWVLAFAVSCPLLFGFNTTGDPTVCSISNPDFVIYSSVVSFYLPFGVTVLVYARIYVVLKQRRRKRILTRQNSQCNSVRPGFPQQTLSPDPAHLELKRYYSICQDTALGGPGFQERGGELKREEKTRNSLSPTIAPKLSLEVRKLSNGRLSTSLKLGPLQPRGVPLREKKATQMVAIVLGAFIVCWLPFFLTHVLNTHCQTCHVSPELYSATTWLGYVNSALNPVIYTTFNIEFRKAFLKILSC
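Agonist mode: compounds and dopamine controls were applied to plated cells for 90 min at 37 degrees C after an overnight attachment at 1500 cells/well. Luminescent read-out followed 30 - 60 minutes at room temperature with DiscoveRx detection reagent.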
RGS4 inhibitor: inhibitors of human regulator of G protein signaling 4; P49798; Potency, µM (top dose mostly 114 µM), inactives show at the highest dose activity change, negative = inhibition, hits mostly inhibitors; AID 504845; Transcreener GDP fluorescence polarization, RGS4-accelerated GTP hydrolysis; 390,000 compounds, 0.039% hits; active means well fitted inhibition curve with a large enough effect; inconclusive means small, poorly fitted or top-dose-only effect; inactive means no such curve, though single readings can be large or run the other way; further: potency means the concentration at half of the fitted maximal effect; on the % scale 0 is the no-effect control and ±100 the full control effect; nearly all actives have a fitted effect of over 75% in size
Target sequence (P49798 whole entry, looked up): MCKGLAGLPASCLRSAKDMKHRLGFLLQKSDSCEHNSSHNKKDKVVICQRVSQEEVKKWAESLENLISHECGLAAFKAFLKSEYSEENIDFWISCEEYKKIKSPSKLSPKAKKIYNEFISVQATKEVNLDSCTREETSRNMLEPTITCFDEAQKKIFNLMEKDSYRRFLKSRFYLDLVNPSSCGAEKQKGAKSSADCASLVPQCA
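MLSMR compounds (23 nl, pin-transferred) preincubated 10 min at room temperature with a 500nM (2x) first reagent, then RGS4 at 900nM (2x) plus Transcreener GDP mix added; fluorescence polarization (620/688 nm) read before and after 90 min at 30 °C.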
DRD3 antagonist: antagonists of human D3 dopamine receptor; P35462; D3R cells, DiscoveRx beta-arrestin luminescence, antagonist mode; stronger effect = lower value; max response, negative = inhibition, %; 360,000 compounds, 2.5% hits; AID 652054; in the data active means max response below about -50%; inconclusive means no clear call, values can overlap the other calls; further: on the % scale 0 is the no-effect control and ±100 the full control effect
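Cells expressing the human receptor were seeded at 1500 cells/well, incubated overnight at 37 degrees C in 5% CO2, then exposed to library compounds with dopamine controls for 90 minutes at 37 degrees C before luminescent detection.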
The depositor's hits bear a star; ? = inconclusive; nt = no result shown; [ ] = dose if it differs, or a comment. Hits are enriched below; roughly 3.1% of the tested compounds scored in any of these assays.

SMILES | uPA generation | DRD3 agonist | RGS4 inhibitor | DRD3 antagonist
Cc1ccc(C)c(NC(=O)c2ccc(CN3CC(=O)N4CCCCC4C3=O)cc2)c1 (configuration not stated) | nt | -12 | 14% | nt
COc1cccc(NC(=O)Cn2c(=O)n(Cc3ccco3)c(=O)c3cc(OC)c(OC)cc32)c1 | nt | 1 | -13% | nt
CNS(=O)(=O)c1ccc(CCC(=O)N2CCN(c3ccccc3OC)CC2)cc1 | -7% | 37* | 12% | 39
CCNC(=O)C(C)Oc1ccc(Cl)cc1Cl (configuration not stated) | -5% | -5 | 1% | 7
COc1ccc(N/C=C\C(=O)c2ccc3c(c2)OCO3)cc1OC | -2% | 6 | -24% | 14
CCC(c1nnnn1C1CCCC1)N1CCN(c2cccc(OC)c2)CC1 (configuration not stated) | -4% | -3 | 12% | -12
COC(=O)c1[nH]c2ccccc2c1NC(=O)Oc1ccccc1 | -2% | -2 | -19% | -52*
Cc1ccc(C)c(NC(=S)NCC(c2ccccc2)N(C)C)c1 (configuration not stated) | -1% | -39 | 1% | -60*
COc1ccc2cc(C3c4cc(OC)c(OC)cc4CCN3C(=O)c3ccco3)c(=O)[nH]c2c1 (configuration not stated) | -11% | 4 | -8% | -12
Brc1cccc(CN2CCCCCC2)c1 | -4% | -13 | 7% | -17
Cc1nc2c3cc(F)ccc3n(Cc3ccc(F)cc3)c2s1 | 3.5µM* | -6 | 5%[11.4 µM] | -16
Cc1ccc2nc(Cl)c3cc(C(=O)N(C)C4CCCCC4)sc3c2c1 | nt | 6 | 10% | nt
CCc1ccc(S(=O)(=O)Nc2ccc(N3CCN(C)CC3)cc2)cc1 | 1% | -9 | -8% | -82*
CCN1CCCC(OC(=O)C(c2ccccc2)c2ccccc2)C1 (configuration not stated) | -18% | -83 | -17% | -53*
CC(=O)Nc1ccc(Nc2nc(C)nc3c2nnn3Cc2ccccc2Cl)cc1 | -6% | -20 | 10%[56.9 µM] | -74*
O=S(=O)(N/N=C1/CC(c2ccccc2)Oc2ccccc21)c1ccc(Br)cc1 (configuration not stated) | 2% | 0 | 5% | 22
Cc1ccc(-n2nc(C(C)(C)C)cc2NC(=O)Nc2ccc(OCCN3CCOCC3)c3ccccc23)cc1 | nt | -15 | nt | nt
O=C(c1ccc(F)cc1)N1C2CCC1CC(O)(c1ccc(F)cc1)C2 (configuration not stated) | 0% | -10 | -14% | -54*
CCCCOC(=O)c1ccc(NC(=O)/C(C#N)=C/c2ccc(-c3ccccc3)o2)cc1 | nt | 0 | -9% | nt
COc1ccc(C)cc1NC(=O)CNC(c1ccccc1)c1ccc(C)cc1 (configuration not stated) | 1.8µM* | -16 | 21% | ?
C/C(=N\NC(=O)c1nnn(-c2nonc2N)c1CSc1ccc(C)cc1)c1cccs1 | nt | -2 | nt | -11
CCC(C)NCCCCOc1ccc(C)cc1[N+](=O)[O-] (configuration not stated) | nt | -30 | 3% | -93*
CCN(CC)CCSc1nnc2c3cc(F)ccc3n(CC)c2n1 | nt | -22 | -37% | nt
Cc1cc(NS(=O)(=O)c2ccc(NC(=O)Nc3cccc(Cl)c3)cc2)no1 | 1% | 4 | 14% | -55*
CCC(CC)c1nnc(NC(=O)Oc2ccccc2)s1 | 15% | -3 | -13% | -69*
SMILES | uPA generation | DRD3 agonist | RGS4 inhibitor | DRD3 antagonist
O=C(c1ccc2c3n(nc2c1)-c1ccccc1CO3)N1CCOCC1 | 7.1µM* | 1 | 4% | -1
COCCn1cnc2c1-c1ccc(OC)c(c1)OC/C=C\COc1cccc-2c1 | nt | nt | -22% | nt
O=c1c(N2CCN(c3cccc(Cl)c3)CC2)csc2ccc(Cl)cc12 | nt | -27 | -51% | nt
CCOC(=O)Cn1c(=O)n(CC2CCCO2)c2nc(-c3ccc(OC)cc3OC)nc(C(N)=O)c21 (configuration not stated) | nt | 7 | 0% | nt
Cc1cccc(N2CCN(CC(O)COc3ccc4ccccc4c3)CC2)c1 (configuration not stated) | 1% | 47* | 25% | ?
CCCCCCCC(=O)Nc1cc(C(=O)NCCC)ccc1N1CCC2(CC1)CC(c1ccccc1)=NO2 | 11% | 48* | 7% | -119*
O=C(O)c1cc(/C=C/c2ccc(N3CCOCC3)cc2)nc2ccccc12 | -19% | 1 | 6% | 5
O=C1C=C(c2ccc(CO)cc2)C[C@@H](c2ccc3c(c2)OCO3)C1 | 8% | -27 | 2% | -51*
CCOc1cc(CN2CCN(CCOCCO)CC2)ccc1OC | 2% | 1 | 5% | -16
CCOC(=O)C1Nc2ccccc2C2C(O)C(O)CC12 (configuration not stated) | ? | -34 | ? | -52*
CCCCOC(=O)C1C2C=C[C@]3(CN(CCCOC)C(=O)[C@H]13)O2 (some centres not stated) | 6% | -3 | 18% | -51*
Nc1nn(-c2ccccc2)nc1C(=O)OCc1ccccc1 | 1% | -14 | 10% | -65*
CC1CCN(CCc2nc3cc(NC(=O)NC4CCCCC4)ccc3n2C)CC1 | nt | -28 | -3% | -86*
CCCC(=O)OCCNc1cc(Sc2nccn2C)c2nonc2c1[N+](=O)[O-] | -3% | -34 | ? | -92*
c1ccc(Nc2nc(NCc3ccco3)c3ccccc3n2)cc1 | -15% | 3 | 6% | -12
CNC(=O)/C(C#N)=c1\s/c(=C/C(=O)OC)c(=O)n1-c1ccccc1 | -5% | 3 | -20% | 18
Cc1nc2c(-c3ccc(Cl)cc3)cnn2c(N)c1-c1ccc(F)cc1 | -16% | 0 | -13% | 11
Cc1c(C(=O)NCC(c2ccco2)N2CCCC2)sc2ccccc12 (configuration not stated) | -4% | -24 | -23% | -64*
CCOc1ccc(S(=O)(=O)Nc2ccccc2SC)cc1 | nt | -17 | -23% | -65*
Cc1ccc2oc(/N=C(\N)NC(=O)C(C)(C)C)nc2c1 | -11% | -14 | 5% | -52*
CCOC(=O)c1cc(-c2ccccc2)n(-c2cccc(C(=O)Nc3cccc(C)c3)c2)c1C | nt | -16 | 4% | nt
S=C(NCCc1ccccc1)NC1CCC(NC(=S)NCCc2ccccc2)CC1 (configuration not stated) | 11% | 4 | 1% | -6
CCC(C)NC(=O)c1ccccc1NC(=O)CN1C(=O)c2cccc3cccc1c23 (configuration not stated) | nt | -1 | -4% | nt
COc1cc(C2C=C(C(=O)O)Nc3ncnn32)ccc1O (configuration not stated) | nt | -14 | 8% | nt
NC(=O)N/N=C/c1ccc(-c2ccc(S(=O)(=O)Nc3ncccn3)cc2)o1 | -2% | 0 | -3% | -14
CC1CC(O)(Cc2ccccc2)C(C)CN1C (configuration not stated) | 6% | -5 | -22% | 14
COc1ccc(C)cc1NC(=O)CCN1CCCC1 | -1% | -8 | 4% | 0
COc1ccccc1N1CCN(S(=O)(=O)CCNC(=O)c2cc(OC)c(OC)c(OC)c2)CC1 | 13µM* | 2 | 8% | 13
